Potency and outcome data for seven compounds are collected here from PubChem BioAssay (Tox21).

Structures are written as SMILES. Records with an inconclusive call do not appear. Values without a mark were called inactive. Activity calls are given as the source filed them. Unless noted, the call rests on the fitted dose curve; in most records, active means well fitted curve in the direction sought with a large enough effect in the repeat runs; inconclusive means weak or mixed curves; inactive means no such curve, though single readings can be large; an effect the other way counts as inactive or inconclusive.

The nature of test [1]: qHTS assay to identify small molecule antagonists of the thyroid receptor (TR) signaling pathway - cell viability counter screen (AID 743064). Further: nearly all actives have a fitted effect of over 50% in size. In short, it runs like this: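 Viability of T3-stimulated (1 nM final) GH3.TRE-Luc cells is measured by CellTiter-Fluor fluorescence after 23.5 h compound exposure at 37 °C plus 30 min reagent incubation.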
Test [2] is described as follows: qHTS assay to identify small molecule antagonists of the thyroid receptor (TR) signaling pathway (AID 743065). Further: series mostly up to about 70 µM; nearly all actives have a fitted effect of over 55% in size. In short, it runs like this:
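Antagonism measured as loss of luciferase signal in GH3 cells stably carrying a TRE-luciferase reporter, co-treated with compound and T3 (1 nM final) for 23.5 h at 37 C. Viability was read in the same well by CellTiter-Fluor.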

In test [3] the test system is thyroid hormone receptor (rat, GH3 cells). In words: qHTS assay to identify small molecule agonists of the thyroid receptor (TR) signaling pathway (AID 743066; calls by dose curve).
For test [4], the target named is Estrogen receptor (Homo sapiens) (UniProt P03372). In words: qHTS assay to identify small molecule antagonists of the estrogen receptor alpha (ER-alpha) signaling pathway (AID 743069; active means well fitted curve in the direction sought with a large enough effect in the signal ratio in the repeat runs, not every such curve was filed as active; the % refers to the signal ratio). In short, it runs like this:
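ER-alpha-UAS-bla GripTite HEK293 line; 2% charcoal-stripped FBS overnight; plated, 4 hr 37C/5% CO2; cpd in DMSO + 17beta-estradiol, 18 hr 37C; LiveBLAzer B/G FRET substrate 2 hr RT; fluorescence intensity.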
A general note: Quantitative high-throughput screening tests each substance at several concentrations.

The nature of test [5]: qHTS assay to identify small molecule antagonists of the estrogen receptor alpha (ER-alpha) signaling pathway - cell viability counter screen (AID 743074; calls by dose curve;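 further: HEK293 cells carrying ER-alpha-UAS-bla reporter stimulated with 17beta-estradiol; nearly all actives have a fitted effect of over 45% in size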).
Test [6] concerns the target Estrogen receptor (Homo sapiens) (UniProt P03372). The test is described as follows: qHTS assay to identify small molecule agonists of the estrogen receptor alpha (ER-alpha) signaling pathway (AID 743075; calls by dose curve;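 further: HEK293 GripTite cells with ER-alpha and UAS-driven beta-lactamase reporter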).
The target is the same in test [7]. The test is described as follows: qHTS assay to identify small molecule agonists of the estrogen receptor alpha (ER-alpha) signaling pathway using the BG1 cell line (AID 743079). Further: nearly all actives have a fitted effect of over 20% in size. Further: potency means the concentration at half of the fitted maximal effect.
Test [8] is described as follows: qHTS assay to identify small molecule antagonists of the estrogen receptor alpha (ER-alpha) signaling pathway using the BG1 cell line (AID 743080; calls by dose curve;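 further: BG1 cells stimulated with 17beta-estradiol alongside compound; series mostly up to about 70 µM; nearly all actives have a fitted effect of over 25% in size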). In outline:
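BG1Luc4E2, endogenous ER-alpha, 4xERE-luc; 5 d charcoal-stripped FBS, phenol red free; 24 h plating; cpd + 17beta-estradiol 21.5 h, 37 C/5% CO2; CellTiter-Fluor viability 30 min, then ONE-Glo luciferase 30 min RT.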

Test [9] can be described thus: qHTS assay to identify small molecule antagonists of the estrogen receptor alpha (ER-alpha) signaling pathway using the BG1 cell line - cell viability counter screen (AID 743081).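 Further: compound given together with 17beta-estradiol as the ER stimulus; series mostly up to about 70 µM; nearly all actives have a fitted effect of over 45% in size.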
The next test addresses Aromatase (Homo sapiens) (UniProt P11511). The test is described as follows: qHTS assay to identify aromatase inhibitors (AID 743083). Further: series mostly up to about 70 µM; nearly all actives have a fitted effect of over 55% in size.
A short description of test [10]: qHTS assay to identify aromatase inhibitors - cell viability counter screen (AID 743084).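 Further: cells stimulated with testosterone during compound exposure; nearly all actives have a fitted effect of over 55% in size.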
The target of test [11] is Aryl hydrocarbon receptor (Homo sapiens) (UniProt P35869). In words: qHTS assay to identify small molecule that activate the aryl hydrocarbon receptor (AhR) signaling pathway (AID 743085). Further: nearly all actives have a fitted effect of over 15% in size. Further: potency means the concentration at half of the fitted maximal effect.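 On activation: HG2L7.5c1 human HepG2 liver cells with stably integrated DRE-driven firefly reporter; series mostly up to about 70 µM.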 In outline: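 A multiplexed format paired cell viability (CellTiter-Fluor fluorescence) with AhR-dependent luciferase output (ONE-Glo luminescence) in the same wells of HepG2 DRE-luc cells after 24 h compound exposure at 37C.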

The nature of test [12]: qHTS assay to identify small molecule that activate the aryl hydrocarbon receptor (AhR) signaling pathway - cell viability counter screen (AID 743086).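 Further: HepG2 liver cells carrying the AhR DRE luciferase reporter; series mostly up to about 70 µM; nearly all actives have a fitted effect of over 45% in size.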 In short, it runs like this:
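Cytotoxicity counter screen: CellTiter-Fluor signal (30 min, 37 C) in 4000 HepG2 cells/well carrying the DRE-luciferase reporter, following 24 h compound exposure at 37 C.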

Test [13] addresses Peroxisome proliferator-activated receptor gamma (Homo sapiens) (UniProt P37231). The test is described as follows: qHTS assay to identify small molecule agonists of the peroxisome proliferator-activated receptor gamma (PPARg) signaling pathway (AID 743094; active means well fitted activation curve with a large enough effect in the signal ratio in the repeat runs, not every such curve was filed as active; the % refers to the signal ratio). In outline:
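GeneBLAzer PPARg UAS-bla HEK293H cells carrying a stably integrated beta-lactamase reporter were pre-incubated 5 h at 37C, then exposed to compounds in DMSO for 17 h at 37C; LiveBLAzer B/G FRET substrate was added for 1 h at room temperature and fluorescence read.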

The target is the same in test [14]. The test is described as follows: qHTS assay to identify small molecule antagonists of the peroxisome proliferator-activated receptor gamma (PPARg) signaling pathway (AID 743191; calls by dose curve; further: series mostly up to about 63 µM; nearly all actives have a fitted effect of over 30% in size). In short, it runs like this: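 Beta-lactamase reporter under UAS control in HEK293H PPARg-bla cells; compound treatment 17 h at 37C. Read-out: fluorescence intensity after 1 h room-temperature incubation with LiveBLAzer B/G FRET substrate.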

Test [15] in a line: qHTS assay to identify small molecule antagonists of the peroxisome proliferator-activated receptor gamma (PPARg) signaling pathway - cell viability counter screen (AID 743194). Further: nearly all actives have a fitted effect of over 55% in size. In outline: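 Viability was measured as CellTiter-Glo luminescence in GeneBLAzer PPARg UAS-bla HEK293H cells. These cells had been exposed 17 h at 37 C to compounds together with rosiglitazone at 50 nM final, with the beta-lactamase readout taken in the same wells.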

Test [16] is described as follows: qHTS assay for small molecule agonists of the antioxidant response element (ARE) signaling pathway (AID 743202; active means well fitted activation curve with a large enough effect in the signal ratio in the repeat runs, not every such curve was filed as active; the % refers to the signal ratio). In short, it runs like this: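 Quantitative high-throughput format in HepG2 cells bearing an integrated ARE-beta-lactamase reporter. Compound exposure lasted 16 h at 37 C, and fluorescence was read 2 h after adding LiveBLAzer B/G substrate at room temperature.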

Test [17] in a line: qHTS assay for small molecule activators of the heat shock response signaling pathway - cell viability counter screen (AID 743209). Further: nearly all actives have a fitted effect of over 50% in size. In outline:
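CellSensor HSE-bla HeLa cells, plated overnight at 37 C/5% CO2, were exposed to compounds in DMSO for 5 h at 37 C. Viability was then read in the same wells by CellTiter-Glo luminescence after 30 min at room temperature.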

Test [18] is described as follows: qHTS assay for small molecule activators of the heat shock response signaling pathway (AID 743210; active means well fitted activation curve with a large enough effect in the signal ratio in the repeat runs, with a control signal flat, not every such curve was filed as active; the % refers to the signal ratio;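 further: HeLa cells with beta-lactamase reporter driven by heat shock elements; series mostly up to about 63 µM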). In outline: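 HeLa HSE-bla cells, overnight plating; cpd in DMSO 5 h, 37 C; LiveBLAzer B/G FRET substrate 2.5 h RT; fluorescence intensity read.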
A short description of test [19]: qHTS assay for small molecule agonists of the antioxidant response element (ARE) signaling pathway - cell viability counter screen (AID 743203; calls by dose curve; further: nearly all actives have a fitted effect of over 55% in size). In outline:
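CellSensor ARE-bla HepG2 cells, 2,000 per well, rested 5 hrs at 37C/5% CO2, then exposed to compound in DMSO for 16 hrs; viability read as CellTiter-Glo luminescence after 30 min at room temperature, in the reporter wells.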

Sequence of Aryl hydrocarbon receptor (Homo sapiens) (P35869 whole entry, looked up): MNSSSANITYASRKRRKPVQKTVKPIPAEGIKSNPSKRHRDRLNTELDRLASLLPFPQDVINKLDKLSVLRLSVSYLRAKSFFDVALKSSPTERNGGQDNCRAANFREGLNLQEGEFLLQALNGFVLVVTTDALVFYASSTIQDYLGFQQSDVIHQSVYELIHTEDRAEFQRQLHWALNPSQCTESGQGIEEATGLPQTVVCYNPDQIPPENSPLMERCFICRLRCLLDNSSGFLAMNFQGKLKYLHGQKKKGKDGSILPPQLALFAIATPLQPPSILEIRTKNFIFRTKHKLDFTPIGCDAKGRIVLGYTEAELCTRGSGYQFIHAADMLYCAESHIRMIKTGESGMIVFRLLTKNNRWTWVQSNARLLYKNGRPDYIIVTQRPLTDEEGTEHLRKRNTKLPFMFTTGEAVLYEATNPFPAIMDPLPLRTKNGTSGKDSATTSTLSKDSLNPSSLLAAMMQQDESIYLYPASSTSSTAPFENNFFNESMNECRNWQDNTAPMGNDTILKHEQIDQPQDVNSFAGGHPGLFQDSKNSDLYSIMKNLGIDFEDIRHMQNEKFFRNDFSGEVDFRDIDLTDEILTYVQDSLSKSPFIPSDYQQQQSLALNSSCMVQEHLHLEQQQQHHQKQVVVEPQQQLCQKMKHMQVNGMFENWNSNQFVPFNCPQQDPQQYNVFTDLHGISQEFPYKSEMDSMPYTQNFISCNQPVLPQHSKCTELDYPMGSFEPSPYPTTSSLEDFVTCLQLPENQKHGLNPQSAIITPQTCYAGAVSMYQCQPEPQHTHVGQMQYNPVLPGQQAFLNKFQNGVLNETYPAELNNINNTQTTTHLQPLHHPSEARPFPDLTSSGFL
Sequence of Estrogen receptor (Homo sapiens) (P03372 whole entry, looked up): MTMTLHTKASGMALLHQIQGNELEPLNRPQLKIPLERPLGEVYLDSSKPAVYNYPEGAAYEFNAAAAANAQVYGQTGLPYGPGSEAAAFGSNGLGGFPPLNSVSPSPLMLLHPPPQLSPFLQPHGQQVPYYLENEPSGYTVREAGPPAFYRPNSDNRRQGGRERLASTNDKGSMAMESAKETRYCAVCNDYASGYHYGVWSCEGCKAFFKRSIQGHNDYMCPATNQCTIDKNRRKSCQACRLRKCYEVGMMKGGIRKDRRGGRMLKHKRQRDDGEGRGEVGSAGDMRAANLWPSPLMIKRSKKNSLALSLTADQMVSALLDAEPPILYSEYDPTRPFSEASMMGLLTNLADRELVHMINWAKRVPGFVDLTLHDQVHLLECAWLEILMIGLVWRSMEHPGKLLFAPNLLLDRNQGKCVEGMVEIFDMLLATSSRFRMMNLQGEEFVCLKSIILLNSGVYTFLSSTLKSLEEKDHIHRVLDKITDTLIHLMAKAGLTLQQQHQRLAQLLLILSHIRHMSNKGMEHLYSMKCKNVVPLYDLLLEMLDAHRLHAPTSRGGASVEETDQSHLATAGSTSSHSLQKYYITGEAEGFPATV
Sequence of Peroxisome proliferator-activated receptor gamma (Homo sapiens) (P37231 whole entry, looked up): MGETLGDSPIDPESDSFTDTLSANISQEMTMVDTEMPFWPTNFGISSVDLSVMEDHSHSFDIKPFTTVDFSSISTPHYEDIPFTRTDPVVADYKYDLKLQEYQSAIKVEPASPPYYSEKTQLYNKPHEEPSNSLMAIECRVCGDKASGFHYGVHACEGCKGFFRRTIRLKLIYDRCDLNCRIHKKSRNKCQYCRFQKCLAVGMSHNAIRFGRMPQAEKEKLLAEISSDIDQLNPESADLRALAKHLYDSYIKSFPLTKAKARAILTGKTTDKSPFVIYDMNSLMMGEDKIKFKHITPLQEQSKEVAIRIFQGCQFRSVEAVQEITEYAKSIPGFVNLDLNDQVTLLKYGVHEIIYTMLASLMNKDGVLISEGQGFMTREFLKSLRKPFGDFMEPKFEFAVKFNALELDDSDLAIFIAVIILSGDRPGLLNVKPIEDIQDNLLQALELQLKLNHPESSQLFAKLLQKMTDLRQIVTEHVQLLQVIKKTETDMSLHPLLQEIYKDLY
Sequence of Aromatase (Homo sapiens) (P11511 whole entry, looked up): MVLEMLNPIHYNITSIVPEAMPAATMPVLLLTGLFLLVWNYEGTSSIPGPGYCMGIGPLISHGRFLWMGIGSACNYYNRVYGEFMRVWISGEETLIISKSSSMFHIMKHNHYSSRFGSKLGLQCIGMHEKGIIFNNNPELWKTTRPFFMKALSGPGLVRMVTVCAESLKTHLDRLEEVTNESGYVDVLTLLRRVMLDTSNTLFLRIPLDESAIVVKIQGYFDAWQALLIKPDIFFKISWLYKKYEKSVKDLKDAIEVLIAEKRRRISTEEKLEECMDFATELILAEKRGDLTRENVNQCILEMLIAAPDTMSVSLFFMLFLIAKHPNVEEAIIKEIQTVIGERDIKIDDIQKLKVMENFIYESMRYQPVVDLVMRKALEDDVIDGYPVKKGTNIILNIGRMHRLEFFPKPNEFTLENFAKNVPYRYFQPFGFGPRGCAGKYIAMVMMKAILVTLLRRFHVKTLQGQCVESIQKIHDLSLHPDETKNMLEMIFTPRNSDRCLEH

With `O=Cc1ccc([N+](=O)[O-])cc1`, the Potency entry in test [1], in test [2], in [4], in test [6], in test [8] and in test [9] was “inactive” in each case. Moreover, the Potency entry (with Aromatase (Homo sapiens); in test [10]; in test [11]; in test [12]; in test [13]; in [14]) was “inactive” each time. The Potency entry in test [15] and in [16] was “inactive” in each case. Besides, the compound was classed as inactive in test [3], in [5], in [17] and in [18]. Further, the Potency in test [7] was 30.8 µM (active).
`CCCCCCCCCCCC(=O)OCC`: the Potency result in test [1], in test [2], in test [4], in [6], in [7] and in test [8] was “inactive” in each case. Further, the Potency result (in test [9]; with Aromatase (Homo sapiens); in test [10]; in test [11]; in [12]; in test [13]) was “inactive” throughout. Also, the Potency entry in test [14], in test [15], in test [16] and in test [19] was “inactive” each time. Further, the result in [3], in test [5] and in test [17] was inactive.
`Cc1ccccc1CCO`: the Potency entry in [1], in [2], in test [4], in test [6], in test [7] and in test [8] was “inactive” in each case. The Potency entry (in test [9]; with Aromatase (Homo sapiens); in [10]; in test [11]; in [12]; in test [13]) was “inactive” throughout. The Potency entry in test [14], in test [15], in test [16] and in [19] was “inactive” in each case. Further, the call in test [3], in [5] and in test [18] was inactive.
Turning to `CC1(C)CC(O)CC(C)(C)N1[O]`, the Potency result in [1], in [2], in test [4], in [6], in test [7] and in test [8] was “inactive” each time. Further, the Potency entry (in [9]; with Aromatase (Homo sapiens); in test [10]; in test [11]; in test [12]; in [13]) was “inactive” each time. The Potency result in test [14], in test [15] and in test [19] was “inactive” each time. Besides, the compound was classed as inactive in [3], in test [5], in test [17] and in [18].
In the case of `O=c1[nH][nH]c2ccccc12`, the Potency entry in [1], in test [2], in test [4], in [6], in test [7] and in test [8] was “inactive” throughout. For the same compound, the Potency entry (in test [9]; in the test with Aromatase (Homo sapiens); in test [10]; in test [12]; in [15]; in test [19]) was “inactive” in each case. The outcome in [3], in test [5] and in test [17] was inactive. The Potency in [11] was 62.3 µM (active).
Take `CCCC(=O)OCCC(C)C`: the Potency result in test [1], in [2], in [4], in test [6], in [7] and in test [8] was “inactive” each time. Besides, the Potency entry (in [9]; with Aromatase (Homo sapiens); in test [10]; in test [11]; in test [12]; in [13]) was “inactive” throughout. Also, the Potency result in test [14], in test [15], in test [16] and in test [19] was “inactive” throughout. Also, the compound was called inactive in test [3], in [5], in [17] and in test [18].
`CC(C)Oc1ccccc1O`: the Potency result in [1], in test [2], in test [4], in test [6], in test [7] and in test [8] was “inactive” in each case. Besides, the Potency entry (in test [9]; with Aromatase (Homo sapiens); in test [10]; in test [11]; in [12]; in [13]) was “inactive” in each case. Also, the Potency result in [15], in test [16] and in [19] was “inactive” each time. Further, the call in test [3], in [5], in test [17] and in test [18] was inactive.
